CBX7 inh: blocks human CBX7 binding to H3K27me3 peptide | O95931 | AlphaScreen His6-CBX7 / biotin-H3K27me3 peptide binding; stronger effect = lower value | normalised signal (fraction of DMSO) (test concentration not listed) | 66,000 tested, 1.1% active | AID 1224903; in the data active = normalised signal below about 0.5
Target sequence (O95931 whole entry, looked up): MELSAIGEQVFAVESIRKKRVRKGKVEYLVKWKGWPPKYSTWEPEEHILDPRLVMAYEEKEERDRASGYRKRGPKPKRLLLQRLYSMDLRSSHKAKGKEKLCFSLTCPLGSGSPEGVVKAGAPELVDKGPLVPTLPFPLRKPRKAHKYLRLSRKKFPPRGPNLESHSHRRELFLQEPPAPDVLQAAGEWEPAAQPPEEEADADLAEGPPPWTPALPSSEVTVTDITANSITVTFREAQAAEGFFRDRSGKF
* hit, by the source's call. The entries come from a sample that favours hits as a whole.

SMILES	CBX7 inh
Cc1ccccc1Cn1c(=O)c(CCC(=O)NCC2COc3ccccc3O2)nc2ccccc21 (stereo unspecified)	0.87
COCCCNC(=O)C1CCCN(Cc2nc(-c3cccc(C)c3)oc2C)C1 (stereo unspecified)	0.97
Cc1ccc(OCCCn2cnc3cc(C)c(C)cc32)cc1	0.96
COc1ccc(OC)c(CNC(=O)CCc2cn(C)c3ccccc23)c1	0.95
COc1cc(OC)cc(-c2nc(-c3ccccc3)c(-c3ccc(Cl)cc3)[nH]2)c1	0.56
CCOc1ccc(C(=O)Nc2nnc(CC)s2)cc1Br	1.1
CCOC(=O)c1c(Cn2ccnc2C)n(C)c2cc(Br)c(O)cc12	0.88
COc1ccc(-c2cn(-c3ccccc3)c(SCC(=O)Nc3ccc(F)cc3)n2)cc1OC	0.66
Cc1cccc(N2CCN(C(=O)C(NS(=O)(=O)c3cccs3)C(C)C)CC2C)c1 (stereo unspecified)	0.83
CCOC(=O)c1cnc2c(C)c(Cl)ccc2c1Nc1ccc(OC)c(OC)c1	0.85
C=CCN1C(=O)c2ccccc2Sc2ccc(C(=O)N3CCC(C(N)=O)CC3)cc21	1
CCOC(=O)c1cnc2cc(-c3ccc(Br)cc3)nn2c1-c1ccccc1	1.2
CCOc1ccc2nc(N3CCCC(C(=O)N4CCN(c5ccccc5)CC4)C3)sc2c1 (stereo unspecified)	0.76
CN(C)CCNC(=O)Cn1ncc2c1-c1ccccc1OC2	0.86
CC1CCN(Cc2cc(Cl)c3cccnc3c2O)CC1	0*
O=C(CNC1CCCCC1)Nc1c2c(nc3c1CCC3)CCCC2	0.34*
COc1ccc(NC(=O)Cn2c(SCc3ccc(F)cc3)nc3ccncc32)cc1OC	0.92
COc1ccc(-c2noc(CCC(=O)NCCN(C)C)n2)cc1	0.89
N#Cc1nc(COc2ccccc2Cl)oc1N1CCCCC1	0.75
NC(=O)C1CCN(C(=O)c2ccc3c(c2)N(Cc2ccccc2F)C(=O)c2ccccc2S3)CC1	1
COc1cc(C(=O)NCc2nnc(SCC(=O)Nc3ccc(Cl)cc3)o2)cc(OC)c1OC	0.95
CCCCCOc1ccc(NC(=O)c2cccc(C(=O)OC)n2)cc1	1
O=C1c2cccnc2C(Nc2ccc(F)c(Cl)c2)N1Cc1ccc(F)cc1 (stereo unspecified)	0.81
COc1ccc(-c2csc(Nc3ccc(N)cc3)n2)cc1	0.41*
Cc1ccc(S(=O)(=O)c2nc(C)oc2NCc2ccccc2)cc1	1
SMILES	CBX7 inh
C=CCn1c(SCC(=O)c2ccccc2)nnc1-c1ccc(OC)cc1	1
CCn1cnc2cc(NCc3cccc(Br)c3)ccc21	0.45*
CCN1CCN(C(c2cccs2)C(C)NC(=O)CC(C)C)CC1 (stereo unspecified)	1.1
CN(CC(=O)Nc1c2c(nc3c1CCC3)CCCC2)Cc1ccccc1	0.24*
COc1ccc(Cn2c(-c3ccc(C)cc3)cc3c2CC(C)(C)CC3=O)cc1	0.8
CC(C)(C)n1cnc2cc(NCc3cccc(Br)c3)ccc21	0.75
CCN(CC)S(=O)(=O)c1ccc2c(c1)N(CC(=O)NCc1ccc(F)cc1)C(=O)CO2	0.99
COc1cccc(-c2nc(-c3ccsc3)c(-c3ccccc3)[nH]2)c1OC	0.92
Cc1ccc(OCCn2c(C3CC(=O)N(c4cc(C)ccc4C)C3)nc3ccccc32)cc1 (stereo unspecified)	0.49*
O=C(Nc1cccc2cccnc12)c1ccccc1O	1
Cc1ccc(Nc2nc(-c3ccc(Cl)cc3)cs2)cc1C	0.77
Clc1ccc(-c2csc(Nc3ccccc3)n2)cc1Cl	0.79
Cc1cccc(OCC(O)Cn2cnc3cc(C)c(C)cc32)c1 (stereo unspecified)	0.045*
COc1ccc(-c2c(-c3ccc(OC)cc3O)n[nH]c2C)cc1	0.66
COc1ccc(Br)cc1CNC(=O)CCCc1cn(C)c2ccccc12	0.42*
CCCCNC(=O)c1cn(CC(C)C)c(=O)c2cc(OC)c(OC)cc12	1.1
CCCCNS(=O)(=O)c1ccc2nc(-c3cccs3)cc(C(=O)NCc3ccccc3)c2c1	1.1
Fc1cccc(Nc2nc(-c3ccccc3F)nc3ccccc23)c1	1.1
NC(=O)c1ccc(-c2ncc(-c3ccccc3)o2)cc1	0.42*
O=c1[nH]c2ccccc2nc1Cc1cc(Br)ccc1F	0.98
COc1ccc(OCCCCCCc2c(C)n[nH]c2C)cc1	0.43*
Cc1cc(NC(=O)CNC2CCCCC2)c2ccccc2n1	1
O=C(Nc1cccc(Cl)c1)c1cn(-c2ccc(F)cc2F)c(=O)c2ccccc12	0.93
COc1ccccc1Nc1nc(-c2c(C)nc3ccccn23)cs1	0.96
COc1ccc(NC(=O)c2cnn3cccnc23)cn1	1.1
SMILES	CBX7 inh
COc1ccc(OC)c(Nc2nc(-c3sc(C)nc3C)cs2)c1	0.84
Cc1ccc(NC(=O)CSc2nnc(-c3cccnc3)n2C)c(C)c1	1
CCc1ccccc1NC(=O)CCCN1C(=O)c2cccnc2C1=O	0.68
CCCN1CCN(CCCNC(=O)CCCN2C(=O)CSc3ncccc32)CC1	0.85
CN1C(=O)CSc2ccc(NC(=O)NCCCc3ccccc3)cc21	0.99
CC(C)(C)c1ccc(-c2nnc3sc(-c4ccccn4)nn23)cc1	0.11*
O=C(CCCN1C(=O)c2cccnc2C1=O)Nc1ccccc1F	0.81
O=C1C2=C(Nc3ccccc3SC2c2ccc3c(c2)OCO3)c2ccccc21 (stereo unspecified)	0.35*
Cc1cccn2c(Nc3ccc4c(c3)OCCO4)c(-c3cccc(Cl)c3)nc12	0.76
COc1ccc(C(=O)c2cn(Cc3ccc(Cl)cc3)c3ccc(OC)cc3c2=O)cc1	0.66
O=C(NCc1ccc(F)cc1)c1ccc2c(c1)N(Cc1ccccc1Cl)C(=O)CS2	1
N#Cc1nc(COc2ccc(F)cc2)oc1N1CCCCC1	0.42*
CCCOc1ccc(NC(=O)c2c(-c3c(F)cccc3Cl)noc2C)cc1	0.96
COCCn1c(SCC(=O)Nc2cccc(Cl)c2)nnc1-c1c[nH]c2ccccc12	1
CC12C=CC(C)(O1)C1C(=O)N(c3ccc(Cl)cc3)C(=O)C12 (stereo unspecified)	0.91
COc1ccc(-c2c(C)nn3c(NCc4ccccn4)cc(C)nc23)cc1OC	0.39*
Cc1c(CNCc2ccccc2Cl)c(C(=O)O)c(C)n1Cc1ccccc1	1.1
O=C(O)c1ccccc1Nc1ccn2c(=O)c3ccccc3nc2n1	0.75
COC(=O)c1c[nH]n2c(NC3CCCC3)c(-c3ccc(C)cc3)nc12	0.5
COC(=O)CNc1c(-c2ccccn2)nc2ccccn12	0.28*
CCc1cc(-c2[nH]ncc2-c2ccc(F)cc2)c(O)cc1OC	0.91
CCOC(=O)c1[nH]c2c(c1Cc1ccccc1OC)C(=O)CC(C)(C)C2	0.97
Cc1ccc(OCCCCSc2nc3ccc(C)cc3[nH]2)cc1	1.1
CCCN1CCCc2cc(CN(CCCOC)C(=O)Nc3ccc(C)c(C)c3)ccc21	0.64
CCCCNC(=O)c1cnc(Nc2ccc(OC)cc2)c2ccccc12	1.1
